Compounds with a hit are over-represented: about 6.6% of the library has one in this group of screens.
Mdm2 MdmX PPI: inhibitors of human Mdm2/MdmX interaction; O15151+Q00987; SaOS-2 split-luciferase Mdm2/MdmX complementation, luminescence; inhibition, % at 8 µM; actives 3% (n = 330,000); AID 485346;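 active = inhibition of at least 50% at 8 µM in the primary screen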
Target sequence (O15151 whole entry, looked up): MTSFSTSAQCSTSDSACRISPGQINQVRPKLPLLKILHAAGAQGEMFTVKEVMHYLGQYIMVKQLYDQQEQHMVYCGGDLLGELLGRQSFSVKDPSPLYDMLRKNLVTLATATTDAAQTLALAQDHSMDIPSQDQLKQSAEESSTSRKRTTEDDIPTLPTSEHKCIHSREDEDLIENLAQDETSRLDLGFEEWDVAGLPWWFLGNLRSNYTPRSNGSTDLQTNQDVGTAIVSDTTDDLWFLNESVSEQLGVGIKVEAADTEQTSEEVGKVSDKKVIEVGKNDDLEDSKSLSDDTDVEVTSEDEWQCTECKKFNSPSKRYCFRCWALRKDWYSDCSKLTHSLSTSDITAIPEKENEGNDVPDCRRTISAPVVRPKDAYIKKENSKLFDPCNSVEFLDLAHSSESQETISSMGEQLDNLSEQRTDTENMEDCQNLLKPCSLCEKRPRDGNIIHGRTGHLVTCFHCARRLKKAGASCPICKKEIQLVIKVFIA
Target sequence (Q00987 whole entry, looked up): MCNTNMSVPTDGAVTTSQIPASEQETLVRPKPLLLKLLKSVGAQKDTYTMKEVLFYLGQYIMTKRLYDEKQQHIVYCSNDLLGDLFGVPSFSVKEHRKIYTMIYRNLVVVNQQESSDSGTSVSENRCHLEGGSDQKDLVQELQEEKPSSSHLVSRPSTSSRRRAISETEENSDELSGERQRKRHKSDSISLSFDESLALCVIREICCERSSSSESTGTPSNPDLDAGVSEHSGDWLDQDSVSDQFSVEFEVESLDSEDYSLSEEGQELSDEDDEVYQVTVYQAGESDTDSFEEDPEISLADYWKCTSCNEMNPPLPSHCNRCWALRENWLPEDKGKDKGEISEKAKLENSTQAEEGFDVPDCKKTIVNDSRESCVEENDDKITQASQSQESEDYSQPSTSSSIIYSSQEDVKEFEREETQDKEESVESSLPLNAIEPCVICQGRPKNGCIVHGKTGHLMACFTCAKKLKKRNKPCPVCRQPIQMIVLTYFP
NR3A LBD binder: NR3A (human) ligand-binding domain modulation; Tm shift relative to glycine control, % at 25 µM; actives 2.5% (n = 340,000); NR3A LBD differential scanning fluorimetry, Tm shift; 0% = protein alone, 100% = glycine-bound protein;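 active = melting temperature shift of at least 10% of the positive control shift, at one fixed dose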
Gli-Sufu antag: antagonists of Gli-Sufu signaling; Sufu-KO-LIGHT fibroblasts, Gli luciferase reporter luminescence; inhibition, % at 5 µM; actives 0.74% (n = 340,000); AID 588413;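 active = inhibition above about 55%, limit read from the data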;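 note: 0% = DMSO-treated cells and 100% = wells with medium but no cells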
Beta cell apopt: beta cell apoptosis inhibition; INS-1E cytokine-induced death, ATP luminescence, 48 h; percent of positive-control rescue, neutral wells zero; protection from apoptosis, % (test concentration not listed); actives 0.8% (n = 300,000);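 active = Every replicate reaches about 75%, or at least half do and their mean reaches it too, limit read from the data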;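 note: 0% = cytokine-treated negative control wells and 100% = positive control rescue; higher means more ATP so stronger rescue from cytokine killing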
MPTP inh: blocks calcium-induced mitochondrial swelling; isolated mouse mitochondria, Ca2+ swelling absorbance, 30 min; actives 1.4% (n = 360,000); inhibition, % at 10 µM;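 active = inhibition of 50% or more, scaled per plate between neutral and stimulator controls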;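 note: 0% = DMSO wells given calcium and 100% = 1 mM EGTA wells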
CSC inhib: cancer stem cell inhibition; cancer stem cell-like cells viability, luminescence; inhibition, % at 7.5 µM; actives 1.1% (n = 300,000); AID 2717; in the data active = inhibition above about 75%; tested in HMLE shEcad cells
Gli antag conf: confirmation of Gli-SUFU pathway antagonists | shares compounds with Gli-Sufu antag | Sufu-KO-LIGHT cells, Gli luciferase reporter, luminescence | inhibition, % at 5 µM | actives 40% (n = 2,500) | AID 602428;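 active = mean inhibition at 5 µM reaching about 45%, limit read from the data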;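 note: plate controls were DMSO-treated cells for no effect and wells lacking cells for full effect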
SufuKO cytotox: cytotoxicity counter-screen for Gli-SUFU antagonists; shares compounds with Gli-Sufu antag; actives 32% (n = 2,500); cytotoxicity, % at 5 µM; Sufu-KO-LIGHT cells cytotoxicity, ATP luminescence;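 active = mean cytotoxicity at 5 µM above about 25%, limit read from the data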;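 note: cells exposed to compound overnight for roughly 16 to 18 hours; plate controls were DMSO wells with cells for no effect and medium without cells for full effect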
Wnt3a counter: counter-screen for Gli-SUFU antagonists: Wnt3a reporter inhibition | Wnt-LIGHT cells, Wnt3a-driven luciferase reporter, luminescence | shares compounds with Gli-Sufu antag | actives 20% (n = 2,500) | inhibition, % at 6.25 µM;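 active = mean inhibition above about 25%, limit read from the data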
Active calls of the source: *; x = no result given.

SMILES	Mdm2 MdmX PPI	NR3A LBD binder	Gli-Sufu antag	Beta cell apopt	MPTP inh	CSC inhib	Gli antag conf	SufuKO cytotox	Wnt3a counter
CCc1ccc(C2CC(c3ccccc3)Nc3nc(N)nn32)cc1 (stereo not drawn)	4.0	-0.8	-1.8	-1.2	-3.5	-23.0	x	x	x
COc1ccc(-n2cc(-c3ccccc3)[n+]3c2CCCCC3)cc1	37.3	0.8	85.2*	99.1*	-1.3	-2.6	87.2*	28.2*	37.1*
Cc1onc(-c2ccccc2)c1C(=O)OCC(=O)Nc1ccccc1Cl	x	x	x	x	1.0	x	x	x	x
CC1(c2nnnn2Cc2ccccc2)CCC(=O)N1CCc1ccc(O)cc1 (stereo not drawn)	x	x	x	x	0.8	x	x	x	x
O=C(CN1C(=O)NC2(CCCC2)C1=O)Oc1ccc2ccc(=O)oc2c1	18.8	-2.6	-19.3	3.7	0.5	x	x	x	x
COc1cc(CC(=O)OCC(=O)NCc2cccs2)cc(OC)c1OC	28.6	0.3	-18.6	-3.2	0.8	-19.1	x	x	x
Cc1ccccc1CN1C(=O)CSCC1(C)C(=O)Nc1ccc2c(c1)OCCO2 (stereo not drawn)	x	x	x	x	-0.4	x	x	x	x
CCn1c(=O)c2sccc2n(Cc2cccc(C)c2)c1=O	7.8	-1.2	4.0	x	-0.3	0.3	x	x	x
COc1cc2c(cc1OC)C(COc1ccccc1OC)N(C(=O)c1ccco1)CC2 (stereo not drawn)	-25.3	-2.7	61.6*	-12.1	2.2	-13.4	26.2	7.8	5.1
CNc1nc(N/N=C/c2cc([N+](=O)[O-])ccc2F)nc(Nc2ccccc2)n1	x	5.4	4.2	x	-0.9	x	x	x	x
COc1ccc(Cl)cc1CNC[C@H]1O[C@@H](n2cnc3c(=O)[nH]c(N)nc32)[C@H](O)[C@@H]1O	x	x	x	x	-1.0	x	x	x	x
COc1ccc(N2CCN(C3CC(=O)N(C)C3=O)CC2)cc1 (stereo not drawn)	-3.5	-0.6	67.0*	-3.4	-6.7	-7.7	25.2	0.9	8.9
O=C1CC[C@@]23CCCN2C(=O)CCCC3C1 (stereo partly drawn)	-8.3	-2.0	55.3*	x	0.0	x	18.1	12.7	8.5
CCCCCCCCc1nc(SC(C)C(=O)O)n[nH]1 (stereo not drawn)	6.3	2.0	-8.9	-0.6	1.7	x	x	x	x
O=[N+]([O-])c1ccc(/C=[N+](\[O-])[C@@H]2CCCC[C@@H]2/[N+]([O-])=C/c2ccc([N+](=O)[O-])o2)o1	3.4	-1.6	76.4*	-11.5	0.5	14.5	67.1*	-1.5	20.7
CCOC(=O)c1cc(CC)sc1NC(=O)c1cc(OCC)c(OCC)c(OCC)c1	3.1	11.2*	99.2*	11.0	2.1	33.9	26.8	6.1	-17.1
CN1/C(=C\C(=O)COC(=O)CNC(=O)c2ccc3ccccc3c2)C(C)(C)c2ccccc21	8.3	-15.1	51.4	39.8	1.7	-6.7	46.5*	14.4	8.3
O=C(CN1CCCC1)NCC12CC3CC(CC(C3)C1)C2	2.9	-1.3	-4.6	-5.0	-0.6	-15.0	x	x	x
Cc1ccc(C2CC(C(F)(F)F)n3nc(C(=O)NCc4c(C)nn(C)c4C)c(Cl)c3N2)cc1 (stereo not drawn)	24.5	-19.9	53.7	27.6	1.6	-5.2	53.5*	31.8*	11.1
CCOC(=O)C1(C)CCN1C(=O)c1ccc(OC)c(C(F)(F)F)c1 (stereo not drawn)	x	x	x	x	-1.1	x	x	x	x
COc1ccc(N2CCN(S(=O)(=O)CCNC(=O)C3CC(=O)N(c4ccccc4)C3)CC2)cc1 (stereo not drawn)	27.2	1.7	-13.3	-9.3	1.4	-9.5	x	x	x
CC(C)[C@H](NS(=O)(=O)c1ccccc1)C(=O)OCC(=O)NC(=O)NC1CCCCC1	13.2	-0.5	1.2	-3.0	1.5	-19.2	x	x	x
COc1cc(OC)cc(C(=O)N2CCN(S(=O)(=O)c3ccc4c(c3)OCCO4)CC2)c1	x	x	x	x	0.2	x	x	x	x
O=C1N/C(=C\c2ccc(O)cc2)C(O)=C1C=NCc1ccccc1	10.1	-13.4	71.2*	-3.4	2.3	50.9	47.4*	19.2	11.2
Cc1nnsc1C(=O)NC1CCCc2c1cnn2-c1ccc(F)cc1F (stereo not drawn)	26.6	2.2	65.2*	49.4	6.8	-0.3	56.4*	13.2	-3.9
SMILES	Mdm2 MdmX PPI	NR3A LBD binder	Gli-Sufu antag	Beta cell apopt	MPTP inh	CSC inhib	Gli antag conf	SufuKO cytotox	Wnt3a counter
Cc1cc(N/N=C/c2ccc(O)cc2O)nc(-n2nc(C)cc2C)n1	x	27.4*	87.9*	98.9*	2.5	29.0	59.6*	27.0*	-35.0
C=CCN=C(NC#N)SC	24.1	-8.2	58.2*	x	-1.0	28.7	14.6	8.5	8.9
COc1cc(C=O)c(-c2c(C=O)cc(OC)c3c2OCO3)c2c1OCO2	33.7	0.2	63.1*	-7.9	-0.4	-15.5	13.6	18.4	-3.8
COc1ccccc1OCC(=O)Nc1ccc(C(N)=O)cc1	0.5	-3.1	69.2*	-10.4	0.3	-6.4	26.9	3.6	4.4
CC(=O)c1ccc(NC(=O)C(C)O/N=C(\N)c2ccccc2)cc1 (stereo not drawn)	7.7	0.4	-9.8	-2.4	-0.3	3.3	x	x	x
CCN(C(=O)COC(=O)[C@H](C)N=C1NS(=O)(=O)c2ccccc21)C1CCS(=O)(=O)C1 (stereo partly drawn)	-2.6	-0.1	-1.9	x	0.9	x	x	x	x
COc1ccc(NC(=S)Nc2ccc(S(=O)(=O)N3CCCCC3)cc2)cc1	x	x	x	x	26.7	x	x	x	x
O=C(Nc1nnc(-c2ccco2)o1)c1ccc2ccccc2c1	5.0	-1.1	96.7*	x	-2.5	11.0	8.4	2.5	-14.4
Cc1ccc(-c2nnc(N3CCC(C)CC3)c3ccccc23)cc1C	45.0	-0.7	55.0	10.3	26.6	96.4*	20.6	3.4	26.7*
CCc1ccc(NC(=O)Cn2cccc2)cc1	18.5	0.2	-5.6	-0.8	0.1	1.6	x	x	x
O=c1c2ccccc2sn1-c1ccc(Cl)cc1Cl	x	x	x	x	18.0	x	x	x	x
COCCCN(C(=O)c1cc2c(s1)CCCCC2)c1c(N)n(Cc2ccccc2)c(=O)[nH]c1=O	26.7	-4.4	-13.2	x	2.4	-18.3	x	x	x
Cc1ccc(-n2c(SCC(=O)N(C)C)nnc2-c2ccco2)cc1	-8.5	3.5	0.3	-0.8	-1.2	8.6	x	x	x
COC(=O)/C(C#N)=C/c1c[nH]c2ccccc12	-19.6	-5.5	-7.8	0.8	3.5	-12.1	x	x	x
